Only some compounds are listed: those with a hit (about 6.9% of all), similar ones and a draw of the others.
Vif-A3G inh = Vif-A3G binding inhibition; Q9HC16; HeLa A3G-eYFP + Vif (tagged APOBEC3G with the HIV-1 protein that degrades it), YFP fluorescence, overnight; Potency, µM (highest dose often 46.1 µM), usual class: inhibitors; 410,000 tested, 0.076% active; AID 602310; further: nearly all actives have a fitted effect of over 60% in size
Target sequence (Q9HC16 whole entry, looked up): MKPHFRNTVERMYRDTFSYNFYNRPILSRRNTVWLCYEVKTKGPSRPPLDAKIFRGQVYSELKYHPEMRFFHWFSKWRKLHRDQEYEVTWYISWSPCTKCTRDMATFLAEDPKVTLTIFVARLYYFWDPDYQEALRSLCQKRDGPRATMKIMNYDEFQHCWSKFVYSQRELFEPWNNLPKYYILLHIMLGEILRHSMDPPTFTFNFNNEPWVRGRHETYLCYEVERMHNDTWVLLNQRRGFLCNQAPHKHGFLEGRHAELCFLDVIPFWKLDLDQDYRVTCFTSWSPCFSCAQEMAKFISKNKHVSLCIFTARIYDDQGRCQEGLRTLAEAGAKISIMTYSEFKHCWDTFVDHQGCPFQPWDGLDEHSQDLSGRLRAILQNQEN
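HeLa cells stably expressing Vif and C-terminally eYFP-tagged A3G, seeded overnight at 37 deg C, then exposed to compound by pintool overnight at 37 deg C. Rise in yellow fluorescence (Ex 488/Em 500-530, Acumen) marks blocked Vif-driven A3G degradation.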
MCF10A rerep = DNA re-replication induction in MCF 10a cells; MCF 10A DNA re-replication, Hoechst nuclear intensity, 48 h; Potency, µM (series often up to 46.1 µM), hits mostly activators; 350,000 tested, 2.9% active; AID 624296; further: nearly all actives have a fitted effect of over 50% in size
Vif-APOBEC3F blk = Vif-A3F binding inhibition; HeLa A3F-eYFP + Vif (tagged APOBEC3F with the HIV-1 protein that degrades it), YFP fluorescence increase; Potency, µM (doses to about 46.1 µM); 390,000 tested, 0.2% active; AID 602313; further: nearly all actives have a fitted effect of over 65% in size
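HeLa cells stably expressing Vif plus C-terminally eYFP-tagged A3F were seeded, incubated overnight at 37 deg C, dosed with compound, incubated overnight again at 37 deg C. Yellow fluorescence (Ex 488/Em 500-530) reported blocked Vif-mediated A3F-eYFP degradation.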
SW480 rerep = induces DNA re-replication in SW480 colon adenocarcinoma cells; SW480 DNA re-replication, Hoechst DNA content imaging, 48 h; Potency, µM (titrated, usually from 46.1 µM), most hits filed as activators; 340,000 tested, 1.8% active; AID 624297; further: nearly all actives have a fitted effect of over 55% in size
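SW480 cells exposed to compounds for 48 hr at 37 C, 5% CO2, then Hoechst-stained 40 min. Nuclear DNA content imaged by fluorescence scanning (405 nm excitation, 500-530 nm emission); re-replication scored as increased high-intensity nuclei.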
Giardia killer = kills Giardia lamblia; Giardia lamblia trophozoite viability; activity change, % at 7.66 µM, hits read low; 340,000 tested, 0.15% active; in the data active means activity change below about -80%; inconclusive means between about -30% and that limit;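 further: parasites exposed to compound for two days anaerobically before the ATP read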
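Media and compound were dispensed first, then trophozoites at 100 cells/well; plates sat 48 hrs at 37 deg C without oxygen before ATP luminescence reagent was added and read after 15-30 min at room temperature.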
IL1B secr inh = blocks inflammasome-driven IL-1 beta release. activity change, % at 57.5 µM. 360,000 tested, 4.7% active. AID 743279. THP-1 LPS/ATP IL-1B secretion, AlphaLISA, 16 h; hits give low values; in the data active means activity change below about -50%; inconclusive means mostly about -30% to -49%
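THP-1 cells pretreated 1 hr with compounds (up to 57.5 uM final), then stimulated with LPS (250 ng/mL final) plus ATP (1.25 mM final); secreted IL-1B measured by AlphaLISA after 16 hr, decreased signal indicating inhibition.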
A number is an active result; i = inactive; ? = inconclusive; nt = no result given; [ ] = dose if it differs, or a comment. Unless noted, the call rests on the fitted dose curve; in most records, active means well fitted curve in the direction sought with a large enough effect; inconclusive means small, poorly fitted or top-dose-only effect, or another doubt; inactive means no such curve, though single readings can be large; an effect the other way counts as inactive or inconclusive.

SMILES	Vif-A3G inh	MCF10A rerep	Vif-APOBEC3F blk	SW480 rerep	Giardia killer	IL1B secr inh
CC(C)c1ccc(C2C3=C(COC3=O)Nc3cc4c(cc32)OCO4)cc1 (configuration not stated)	i	?	?	?	i	i
CC(=O)Nc1ccc(C(=O)/C=C/c2ccco2)cc1	i	i	i	i	i	i
O=C(Nc1ccc(NC(=O)c2ccc(Cl)c(S(=O)(=O)N3CCOCC3)c2)cc1)c1ccccc1	i	i	i	i	i	i
Cc1ccc(-c2cc(C(=O)N/N=C/c3ccc(F)cc3)n[nH]2)o1	i	i	i	i	i	i
O=C(Nc1cccc(S(=O)(=O)Nc2ccc(Cl)cc2)c1)c1cc2c(s1)CCCC2	i	?	i	i	i	-81
Cc1ccccc1Cn1nc(C)c(NC(=O)C2(C)CC2(Cl)Cl)c1C (configuration not stated)	i	i	i	18.4µM	i	i
Cc1ccc(N2CCN(S(=O)(=O)c3nnc(NC(=O)c4cccc(F)c4)s3)CC2)cc1	i	nt	i	nt	nt	nt
CN(C)C(CNC(=O)c1ccc(-c2ccccc2)cc1)c1ccccc1 (configuration not stated)	i	i	i	?	i	-54.0
CC(C)C(=O)Nc1nc2cc3c(cc2s1)OCO3	i	i	i	i	i	i
Clc1ccc(OCCCN2CCc3ccccc3C2)c(Br)c1	i	i	i	i	i	i
Clc1cccc(CN2CCc3c([nH]c4ccccc34)C2)c1	i	i	i	i	i	-98
Cc1cc(NS(=O)(=O)c2ccc(NC(=S)NC(=O)c3cccnc3)cc2)no1	i	i	i	3.26µM	i	i
O=C1NCCN(Cc2ccoc2)C1CC(=O)N(CCO)Cc1ccccc1 (configuration not stated)	i	i	i	18.4µM	i	i
O=C(Nc1ccc(N2CCN(C(=O)c3cccs3)CC2)cc1)c1cccnc1	i	i	i	i	i	-52.0
COc1ccc(F)c(Cn2cnc3c(cnn3C(C)(C)C)c2=O)c1Cl	i	nt	nt	nt	nt	nt
COc1ccccc1-c1nc2n(n1)C(c1ccccc1Cl)C(C(=O)Nc1cccnc1)=C(C)N2 (configuration not stated)	i	nt	i	nt	nt	nt
CN(C)C(=O)c1ccc2c(c1[N+](=O)[O-])C(=O)c1ccccc1C2=O	i	?	i	nt	i	i
CCc1nc(SCC(=O)Nc2ccc(NC(C)=O)cc2)n[nH]1	i	nt	i	nt	nt	nt
COc1ccc(-c2noc(CCCC(=O)N3CCN(c4cc(C)ccc4C)CC3)n2)cc1	i	13µM	i	i	i	i
O=C(CCS(=O)(=O)c1ccccc1)NCCS(=O)(=O)c1ccccc1	i	i	i	i	i	i
CC(C)(C)n1ncc2c(=O)n(Cc3c(F)cc(Cl)cc3F)cnc21	i	nt	nt	nt	nt	nt
COc1ccc(/C=C/c2c(-c3ccc(OC)cc3)oc(=O)c3cc(OC)c(OC)cc23)cc1	i	i	i	i	i	i
C[n+]1cccc(C2C(C#N)=C(N)Oc3c2ccc2ccccc32)c1 (configuration not stated)	?	?	i	18µM	i	i
CCOC(=O)c1c(C)[nH]c(CCC(=O)Nc2ccc(Cl)cc2C)c1C	i	nt	i	nt	nt	nt
CCOc1ccc(NC(=O)CC2C(=O)OCCN2CC)cc1 (configuration not stated)	i	nt	i	nt	nt	nt
SMILES	Vif-A3G inh	MCF10A rerep	Vif-APOBEC3F blk	SW480 rerep	Giardia killer	IL1B secr inh
O=C(NCC1CC1)c1cc2c(c(-c3cccc(-c4ccccc4F)c3)n1)[C@@H](CCO)N(C(=O)CC1CC1)C2	nt	nt	nt	nt	nt	-59.5
Cc1nc(Nc2ccc(Cl)cc2Cl)sc1C(=O)Nc1ccccc1	i	i	i	i	i	-93.6
Cc1ccc(-c2csc(NC(=O)CN3CC(C)OC(C)C3)n2)cc1 (configuration not stated)	?	18µM	i	?	i	i
O=c1[nH]c(-c2ccc(-c3cccc(Cl)c3)o2)nc2ccccc12	i	10.3µM	i	i	?	nt
Cc1nn(CC(=O)NCc2ccc(F)cc2)c2ccccc12	i	nt	i	nt	nt	nt
O=C(NCc1ccccc1)c1c2c(nc3ccccc13)C(=O)N(C1CCCCC1)C2	i	nt	i	nt	nt	nt
COc1ccc(C2=NOC(C(=O)NCc3ccccc3)C2)cc1 (configuration not stated)	?	0.37µM	i	2.6µM	i	i
CN(C)CCCNc1ccc(-c2cc(Nc3cccc(Cl)c3)ncn2)cn1	i	20.6µM	i	?	i	i
C=CCNC(=S)NNC(=O)c1ccc(OCC(C)C)cc1	i	i	i	18µM	i	i
C=CCN1C(c2ccc(OCC)cc2)=CS/C1=C(\C#N)c1nnc2n1CCCCC2	i	?	i	i	i	i
O=C(CCl)NN1C(=O)NC2(CCCCC2)C1=O	i	i	i	i	i	i
Cc1cc(C)cc(NC(=O)c2ccc3c(c2)CCN3S(C)(=O)=O)c1	i	i	i	i	i	i
NC(Cc1ccc(C(F)(F)F)cc1)c1csc(Nc2ccccn2)n1 (configuration not stated)	i	nt	nt	nt	nt	-77
COc1ccc(C(CNC(=O)c2ccc(S(=O)(=O)N3CC(C)CC(C)C3)cc2)N(C)C)cc1 (configuration not stated)	i	?	i	?	i	-52
Cc1ccc2[nH]c(O)c(N=NC(=O)CCc3ccccc3)c2c1Br	i	i	i	i	i	-88
Cc1ccc(C(=O)/C=C/c2cn(CC(O)CN3CCOCC3)c3ccccc23)cc1 (configuration not stated)	i	13µM	i	21µM	i	-82
Cc1nc(/C(N)=N/OC(=O)c2c(-c3ccccc3Cl)noc2C)cs1	i	?	i	i	i	-89
CC(C)(CN1CCCCC1)NS(=O)(=O)c1ccc(Cl)cc1	i	i	i	i	i	i
COC(=O)C1CCN(c2csc3ccc(Cl)cc3c2=O)CC1	i	nt	i	nt	nt	nt
Cc1cc(=O)oc2c(O)c(O)ccc12	i	i	i	i	i	i
CC1=Nc2cc(C(=O)NCc3ccco3)ccc2Sc2ccc(C)cc21	?	1.03µM	i	1.3µM	i	i
CC(=O)[C@@H]1[C@@H](C(=O)c2ccccc2)[C@]2(C(=O)Nc3ccccc32)[C@H]2C=Cc3cc(F)ccc3N12	i	21µM	i	?	i	i
CCC(C)(C)n1nnnc1CN1CCC(c2nc3ccc(C)cc3[nH]2)CC1	i	i	i	?	i	i
C/C(CC1CC2=C(CC1(C)C)C(C)(C)CCC2)=N\NC(N)=S (configuration not stated)	i	i	i	?	i	-74.2
CCOCCCNCc1ccc(OCc2ccccc2Cl)cc1	i	?	i	?	i	i

Compound activity as filed in PubChem.
